Experimental data taken from PubChem BioAssay (NCI).
The panel holds about 79,000 compounds, 15% with a hit somewhere; the sample as a whole holds those more often. Activity calls are given as the source filed them. Cut-off read from the data, not from the text of the source: active = growth inhibition above about 70%; inactive = the rest.

Assay: NCI Yeast Anticancer Drug Screen. Data for the wt2 strain (AID 169);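 note: 0% = growth of vehicle-treated yeast cultures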
Conditions: S. cerevisiae wt2 strain growth inhibition; at 1.2 µM; hits give high values
Outline: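 Against vehicle-treated controls, the growth of yeast exposed to each compound was compared, and the inhibition was recorded.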

SMILES	growth inhibition
COc1ccc(/C=C2\CCc3ccccc3C2=O)cc1OC	-38% (inactive)
O=Cc1ccccc1B(O)O	0% (inactive)
CC(=O)CC[N+](C)(C)C	-22% (inactive)
O=C(O)[C@H]1[C@@H](C2CCCCC2)O[C@@H](C2CCCCC2)O[C@H]1C(F)(F)F	-2% (inactive)
CN(NC(=O)/C(=C/C=C/c1ccccc1)NC(=O)c1ccccc1)C1=C(Cl)C(=O)[N+](c2ccccc2)=CC1	-3% (inactive)
CCCCOc1ccc(Nc2c3ccccc3nc3ccccc23)cc1	7% (inactive)
N#C/C(=C1C=C/C(=N\O)C(Cl)=C\1)c1ccccc1	-13% (inactive)
COc1ccc(C(=O)OCCc2ccccc2)cc1	-6% (inactive)
Cc1c2ccncc2c(C)c2c1oc1ccccc12	7% (inactive)
CCCC#CCOC(=O)c1cc([N+](=O)[O-])cc([N+](=O)[O-])c1	-5% (inactive)
Nc1nc(Nc2ccccc2)nc(Nc2ccccc2)n1	-15% (inactive)
COc1ccc(/C=C2\S/C(=N/Nc3nc(-c4ccccc4)cs3)NC2=O)cc1OC	22% (inactive)
CC(O)CN1C(=O)c2cccc3cc([N+](=O)[O-])cc(c23)C1=O (stereo not drawn)	-27% (inactive)
Cn1c(COc2ccc(/C=N/NC(=O)CCC(=O)N/N=C/c3ccc(OCc4c[n+]5ccccc5n4C)cc3)cc2)c[n+]2ccccc12	4% (inactive)
COC1=C(N=[N+]=[N-])C(=O)c2ncccc2C1=O	-55% (inactive)
CCN(CC)c1ccc(N=Nc2cc(S(=O)(=O)O)ccc2O)c(O)c1	-13% (inactive)
O=C1C(C(O)(C(F)(F)F)C(F)(F)F)CCC1C(O)(C(F)(F)F)C(F)(F)F (stereo not drawn)	1% (inactive)
CN(C)CCNC(=O)c1cccc2nc3c(ccc4ccccc43)nc12	-2% (inactive)
O=S(=O)(CCC[C@H]1[C@@H](CCOCc2ccccc2)C2CCCN1O2)c1ccccc1 (stereo partly drawn)	-1% (inactive)
CCC(C)/C(C)=N/NC(N)=O (stereo not drawn)	1% (inactive)
Nc1c([N+](=O)[O-])cc2c3c(cccc13)CC2	3% (inactive)
CC1=Cc2ccc(C)cc2C(=O)C1=O	-7% (inactive)
C=Cc1c(C)c(O)cc2c1-c1ccc(O)c(C)c1CC2	-63% (inactive)
NCC(O)CSCc1ccc(Cl)cc1 (stereo not drawn)	-6% (inactive)
C[n+]1c(-c2ccc(NC(=O)c3ccc(C(=O)Nc4ccc(-c5cn6ccccc6[n+]5C)cc4)cc3)cc2)cn2ccccc21	4% (inactive)
CNC(=O)OCc1c(COC(=O)NC)c(C)n(-c2ccc(Cl)c(Cl)c2)c1C	-48% (inactive)
[O-]c1c2cc(-[n+]3c(-c4ccccc4)cc(-c4ccccc4)cc3-c3ccccc3)cc1COCCOCCOCCOCCOC2	-2% (inactive)
C[Si](C)(C)Cc1ccccc1C(=O)O	-1% (inactive)
